Laboratory results: PubChem BioAssay (NCI)
This is part of a sample that, as a whole, favours compounds with a hit. Of some 79,000 tested, about 15% had one in any assay. Cut-off read from the data, not from the text of the source: active = growth inhibition above about 70%; inactive = the rest.

Key:
[1] = NCI Yeast Anticancer Drug Screen. Data for the rad50 strain (AID 155);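 note: 0% = growth of vehicle-only cultures of the same strain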; conditions: S. cerevisiae rad50 strain growth inhibition; at 50.0 µM; hits give high values
Method in brief: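 Relative growth inhibition (compound vs vehicle) was measured in yeast with a defined repair-gene alteration.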

[2] = NCI Yeast Anticancer Drug Screen. Data for the mec2-1 strain (AID 157); conditions: S. cerevisiae mec2-1 strain, at 50.0 µM, hits give high values
Method in brief: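 Each compound was tested on mec2-1 yeast, a strain altered in DNA damage repair or cell cycle control. Growth inhibition is reported relative to vehicle.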

[3] = NCI Yeast Anticancer Drug Screen. Data for the sgs1 mgt1 strain (AID 161);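 note: 0% = growth of cultures given vehicle only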; conditions: S. cerevisiae sgs1 mgt1 strain, at 50.0 µM, hits give high values
Method in brief: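 Mutant yeast exposed to compound; growth scored against vehicle-only wells.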

[4] = NCI Yeast Anticancer Drug Screen. Data for the cln2 rad14 strain (AID 165);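 note: 0% = growth equal to vehicle treated cultures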; conditions: S. cerevisiae cln2 rad14 strain, at 50.0 µM, hits give high values
Method in brief: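 Test compounds were added to cln2 rad14 yeast cultures; inhibition of growth was then determined by comparison with vehicle treatment.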

[5] = NCI Yeast Anticancer Drug Screen. Data for the bub3 strain (AID 167); conditions: S. cerevisiae bub3 mutant strain, at 50.0 µM, hits give high values
Method in brief: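 Screening used yeast with an engineered genetic alteration affecting cell cycle control. Compound-exposed cultures were compared with vehicle cultures, and reduced growth was taken as inhibition.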

[6] = NCI Yeast Anticancer Drug Screen. Data for the mlh1 rad18 strain (AID 175); conditions: S. cerevisiae mlh1 rad18 strain growth inhibition; at 50.0 µM; hits give high values
Method in brief: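 Inhibition values reflect reduced growth of mutant yeast versus vehicle-treated controls following compound exposure; the mutations affect DNA damage repair.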

Measured: growth inhibition

CC(C)(C)CI
inactive: [1] 15.6% | [2] 3.85% | [3] 7.65% | [4] 4.9% | [5] -11.2% | [6] -35.3%

COC(=O)C1CC/C(=N\Nc2ccc([N+](=O)[O-])cc2[N+](=O)[O-])CC1C(=O)OC (centres undefined)
inactive: [1] 10.2% | [2] -5.75% | [3] -8.75% | [4] -1.65% | [5] 5.2% | [6] 19.6%

Cc1ccc(CCOC(=O)Nc2ccccc2)cc1
inactive: [1] -7.55% | [2] 6.4% | [3] -3.25% | [4] -13.1% | [5] 1.8% | [6] 17.2%

O=P(O)(O)c1ccccc1Br
inactive: [1] -13.1% | [2] -17.2% | [3] 4.85% | [4] -15.8% | [5] 2.3% | [6] 3.2%

c1ccc2c(-c3nn[nH]n3)nccc2c1
inactive: [1] 11.6% | [2] -16.2% | [3] -6.5% | [4] -16.9% | [5] -19.9% | [6] -10.9%

COc1ccc(Br)cc1/C=N\NC(=O)c1ccccc1N(C)C
inactive: [1] -24.2% | [2] -11.6% | [3] -10.8% | [4] 6.6% | [5] -3.05% | [6] -4.25%

CC(=O)c1cc2c(cc1C)C(C)(C)CCC2
inactive: [1] 8.45% | [2] 14.2% | [3] 3.1% | [4] -47.7% | [5] -16.4% | [6] 13.1%

Cc1ccc(NC(=S)NCC2CCCO2)cc1C (centres undefined)
inactive: [1] 9% | [2] 7.2% | [3] 10.6% | [4] 8.85% | [5] 19.4% | [6] 14.7%

O=CNC1CCCCC1c1ccc(C2CCCCC2NC=O)cc1 (centres undefined)
inactive: [1] -12.1% | [2] 9.1% | [3] -2.35% | [4] -1.55% | [5] 6.2% | [6] 22.8%

C(=C\C[P+](c1ccccc1)(c1ccccc1)c1ccccc1)/C[P+](c1ccccc1)(c1ccccc1)c1ccccc1
inactive: [1] 12.3% | [2] 13% | [3] 4.95% | [4] -5.55% | [5] -2.75% | [6] 27.9%

NNc1cc(S(=O)(=O)O)cc(C(=O)O)c1O
inactive: [1] 14.5% | [2] 49% | [3] 31.4% | [4] -1.65% | [5] 42.1% | [6] 39.9%

O=C(O)c1ccncc1C(=O)O
inactive: [1] -4.3% | [2] -9.3% | [3] -17.1% | [4] 0.25% | [5] -5.8% | [6] 3%

C[C@H]1C[C@H]2[C@@H]3CC[C@@]4(OCC4=O)[C@@]3(C)C[C@H](O)[C@]2(F)[C@@]2(C)C=CC(=O)C=C12
inactive: [1] -16.6% | [2] -24.4% | [3] 1.6% | [4] -34.9% | [5] 17.4% | [6] 0.35%

COC1/C=C/OC2(C)Oc3c(C)c(O)c4c(O)c(c5c(nc(-c6ccco6)n5-c5ccccc5)c4c3C2=O)NC(=O)/C(C)=C\C=C\C(C)C(O)C(C)C(O)C(C)C(OC(C)=O)C1C (centres undefined)
inactive: [1] -6.2% | [2] -13.8% | [3] -19.8% | [4] 14.2% | [5] -18.8% | [6] -22.7%

COc1cc(OC)c([N+](=O)[O-])cc1/C=C/C(=O)O
inactive: [1] -5.25% | [2] -3.35% | [3] 8% | [4] 6.15% | [5] 9.95% | [6] 4.05%

O=C(O)CCc1nc2ccccc2c(=O)n1Cc1ccccc1
inactive: [1] 11.1% | [2] 10.1% | [3] -7.3% | [4] -6.1% | [5] 2.8% | [6] 10.4%

O=C(CCN1C(=O)c2ccccc2C1=O)NCS(=O)(=O)O
inactive: [1] -11.8% | [2] -4.7% | [3] -11.1% | [4] -47.5% | [5] 16.2% | [6] -17.5%

CCN(c1ccccc1)S(=O)(=O)c1ccccc1N
inactive: [1] -0.75% | [2] -13.2% | [3] 10.7% | [4] 14.4% | [5] -3.6% | [6] -0.4%

Oc1ccccc1-n1nc2ccc3nonc3c2n1
inactive: [1] -16.8% | [2] -61.1% | [3] -38.9% | [4] -35.9% | [5] -1% | [6] -40.5%

Cc1cc2c(c(O)c1-c1c(C)cc(O)c3c1C(=O)C=CC3=O)C(=O)C=CC2=O
inactive: [1] -7.1% | [2] -43.4% | [3] -8.5% | [4] -0.2% | [5] -27.9% | [6] -43.2%

CC(=O)Nc1ccc(/C=C2\N=C(c3ccccc3)OC2=O)cc1
inactive: [1] 15.9% | [2] -1.75% | [3] 11.8% | [4] -49% | [5] -10.9% | [6] 10.3%

CSc1nc(-c2ccc(C)cc2)c(C#N)c(=O)[nH]1
inactive: [1] 6.25% | [2] 4.9% | [3] -9.45% | [4] 24.2% | [5] 0.4% | [6] -55.9%

CCOC(=O)C(Cc1cc(N)c(O)c(N)c1)NC(C)=O (centres undefined)
inactive: [1] 1.95% | [2] -4.95% | [3] -1.5% | [4] 6.8% | [5] -1.45% | [6] -0.85%

O=C1CCCC(=O)C1=Cc1c[nH]c2ccccc12
inactive: [1] 4.3% | [2] 2% | [3] -4.35% | [4] -43% | [5] -16.1% | [6] 15.1%

COC(=O)C(C(=O)C(=O)Nc1ccc(C)cc1C)c1nc2ccc([N+](=O)[O-])cc2[nH]c1=O (centres undefined)
inactive: [1] 9.05% | [2] -1.7% | [3] 4.05% | [4] 7.95% | [5] 4.2% | [6] 6.65%

CNC(=S)ON1CCCCC1
inactive: [1] 6.65% | [2] 19.9% | [3] -23.3% | [4] -7.95% | [5] -5.95% | [6] -38.5%

O=c1cc[nH]c2ccc(Cl)cc12
inactive: [1] -10.2% | [2] 5.3% | [3] -4.4% | [4] -33.4% | [5] -7.1% | [6] -1.45%

Cc1c(C(=O)CC(=O)C(=O)NC2C3CC4CC(C3)CC2C4)[n+](=O)c2ccccc2n1[O-] (centres undefined)
inactive: [1] -11.1% | [2] 0.8% | [3] -26.7% | [4] 16.3% | [5] -9.8% | [6] -20.4%

Clc1ccc(C2N3CCCCC3[C@@H]3c4[nH]c5ccccc5c4CCN23)cc1 (some centres undefined)
inactive: [1] -11.7% | [2] -10.8% | [3] -4.7% | [4] -4.65% | [5] 0.3% | [6] -8.5%

c1ccc(C2(c3ccccc3)CCc3ccccc3O2)cc1
inactive: [1] 27.5% | [2] 15.6% | [3] 4.7% | [4] -40.5% | [5] -9.6% | [6] 31.9%

NC(=O)N/N=C/c1ccc(O)cc1
inactive: [1] 5.15% | [2] -1.15% | [3] 1% | [4] -11.1% | [5] -3.85% | [6] -1.5%

CCOc1ccc(/C=N/NC(=O)CCCCCCCCC(=O)N/N=C/c2ccc(OCC)c(OC)c2)cc1OC
inactive: [1] -25.6% | [2] -5.1% | [3] -27.1% | [4] -27.6% | [5] -1.45% | [6] -8.35%

CCCCC(CC)CN(CC(CC)CCCC)C1C=CCCC1 (centres undefined)
inactive: [1] 3.6% | [2] -10.3% | [3] 7.9% | [4] -36.8% | [5] 6.5% | [6] 2.7%

CCOC([O-])=N/C(=N/[n+]1ccc(C)cc1)c1ccccc1
inactive: [1] 8.35% | [2] 5.55% | [3] -3.45% | [4] -16.1% | [5] -15.1% | [6] -12.5%

O=C(Nc1c(O)[nH][nH]c1=O)c1ccccc1
inactive: [1] 0.45% | [2] -0.05% | [3] -9.7% | [4] -36% | [5] -15.7% | [6] -0.1%

CC1(C)OCC2OC(O)C(OS(=O)(=O)c3ccc([N+](=O)[O-])cc3)C2O1 (centres undefined)
inactive: [1] -5.5% | [2] -2.55% | [3] -0.5% | [4] -33% | [5] -10.9% | [6] -30.3%

N#CC1(N=Cc2ccc3c(c2)OCO3)c2ccccc2-c2ccccc21
inactive: [1] 15.2% | [2] 6.85% | [3] 5.8% | [4] -9.35% | [5] 8.55% | [6] 4.95%

CC(=O)OCSc1ncnc2c1ncn2CN1CCOCC1
inactive: [1] 7.15% | [2] 2.25% | [3] -19.9% | [4] 1.8% | [5] -4.85% | [6] 7.85%

COc1ccc(CCNC(=S)N/C=C(\C#N)S(=O)(=O)c2ccc(C)cc2)cc1OC
inactive: [1] 6% | [2] -0.6% | [3] 4.55% | [4] 3.45% | [5] -19.8% | [6] -11.6%
